HT1080NT lethal = qHTS for induction of synthetic lethality in tumor cells producing 2HG: qHTS for the HT-1080-NT fibrosarcoma cell line | HT-1080-NT fibrosarcoma viability, CellTiter-Glo ATP luminescence, 48 h | Potency, µM (titrated, usually from 46.1 µM), inactives show top-dose activity, negative = less viability, most hits filed as cytotoxic | actives 1.6% (n = 360,000);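 further: NT is the 2HG producing partner of a matched IDH1 knockdown line; potency means the concentration at half of the fitted maximal effect; 0% = DMSO-treated cells and -100% = media-only wells without cells; nearly all actives have a fitted effect of over 55% in size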
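Read-out is CellTiter-Glo luminescence after 10 minutes at room temperature, following 48 hours' compound treatment of HT-1080-NT cells (750 cells/well, RPMI, 5% FBS, 37 degrees C).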
IL1B secr inh = qHTS for Inhibitors of Inflammasome Signaling: IL-1-beta AlphaLISA Primary Screen | activity change, % at 57.5 µM | THP-1 LPS/ATP IL-1B secretion, AlphaLISA, 16 h; stronger effect = lower value | actives 4.7% (n = 360,000); in the data active means activity change below about -50%; inconclusive means mostly about -30% to -49%
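Secreted IL-1B measured by AlphaLISA bead assay after 16 h compound exposure of THP-1 cells; compounds (final up to 57.5 uM) added 1 h before LPS (250 ng/mL) and ATP (1.25 mM) stimulation; lower signal means less secretion.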
KB-3-1 cytotox = qHTS assay for MDR1-selective chemotherapeutics: Primary screen using the parental adenocarcinoma cell KB-3-1; Potency, µM (titrated, usually from 46.1 µM), hits mostly cytotoxic; KB-3-1 viability, CellTiter-Glo ATP luminescence, 72 h; actives 1.4% (n = 400,000); further: potency means the concentration at half of the fitted maximal effect; nearly all actives have a fitted effect of over 60% in size
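Cytotoxicity measured as CellTiter-Glo luminescence after 72 h at 37 C. Compound titrations were pinned onto drug-naive KB-3-1 parental adenocarcinoma cells grown in DMEM with 10% FBS, and normalized data fitted to concentration-response curves.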
HT1080 IDH1KD tx = qHTS for induction of synthetic lethality in tumor cells producing 2HG: qHTS for the HT-1080-IDH1KD cell line. HT-1080 IDH1 knockdown viability, ATP luminescence, 48 h. Potency, µM (top dose mostly 46.1 µM), without a hit: at the top dose activity, negative = toxicity, hits mostly cytotoxic. actives 2% (n = 360,000). AID 686971, 2013;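 further: potency means the concentration at half of the fitted maximal effect; 0% = DMSO wells and -100% = cell-free medium wells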
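IDH1KD HT-1080 cells, 750/well, RPMI + 5% FBS; compound pinned after 2 h settling; 48 h, 37 °C; CellTiter-Glo luminescence; % activity normalised to DMSO and no-cell wells; curves fitted, classed by r2 and efficacy.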
KB-V1 MDR tox = qHTS assay for MDR1-selective chemotherapeutics: Primary screen using the drug-selected MDR subline cells KB-V1 | KB-V1 MDR cells viability, CellTiter-Glo, 72 h | Potency, µM (top dose mostly 46.1 µM), usual class: cytotoxic | actives 3.4% (n = 400,000); further: potency means the concentration at half of the fitted maximal effect; nearly all actives have a fitted effect of over 60% in size
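Cytotoxicity via CellTiter-Glo luminescence after 72 h compound exposure at 37 degrees C. Cells: drug-selected KB-V1 line, DMEM phenol-red free plus 10% FBS. Compounds tested at multiple concentrations; normalized data fitted to concentration-effect curves.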
* marks the source's active call; other numbers are inactive results; i = inactive; ? = inconclusive; · = not tested or not shown; [ ] = dose if it differs, or a comment. This is a sample that favours compounds with a hit; in the whole collection about 8.8% have one here. Unless noted, the call rests on the fitted dose curve; in most records, active means well fitted curve in the direction sought with a large enough effect; inconclusive means small, poorly fitted or top-dose-only effect, or another doubt; inactive means no such curve, though single readings can be large; an effect the other way counts as inactive or inconclusive. Unless noted, on the % scale 0 is the no-effect control and ±100 the full control effect.

SMILES	HT1080NT lethal	IL1B secr inh	KB-3-1 cytotox	HT1080 IDH1KD tx	KB-V1 MDR tox
COc1ccc(Cc2c(C3CCCCC3)nc3ccc(Br)cn23)c(C)c1	-17.3%	33.2	i	-22.3%	i
CCOc1ccc(C(=O)Nc2cc(-c3nc4ccccc4s3)ccc2OC)cc1	·	·	?	·	7.31µM*
CC(C)(C)n1nnnc1C(c1cc2ccccc2o1)N(CCC#N)Cc1ccccc1 (stereo unspecified)	-2.8%	25.4	?	2.6%	?
Cc1nc(N2CCN(c3ccccn3)CC2)c2c(C)c(C(=O)N3CCN(c4cccc(Cl)c4)CC3)sc2n1	-0.3%	-5.0	i	-17.5%	i
Cc1ccc(S(=O)(=O)N(C)CCN(C)c2nc(-c3cccs3)nc3ccccc23)cc1	12.1%	·	·	22.5%	·
COc1ccc2nc(NC(=O)c3cccc(-c4cc5ccccc5oc4=O)c3)sc2c1	14.6µM*	-5.7	?	18.4µM*	?
COc1cccc(N2CCN(c3ncnc4c3[nH]c3ccc(F)cc34)CC2C)c1 (stereo unspecified)	6.51µM*	-112.0*	?	7.31µM*	?
COc1ccccc1-c1nnc2sc(-c3cnccn3)nn12	7.5%	21.9	i	8.6%	i
COc1cc(/C=C2\CC/C(=C\c3ccc(OCCO)c(OC)c3)C2=O)ccc1OCCO	-25.0%	-76.8*	i	-12.8%	i
C=CCn1c(SCc2c(C)noc2C)nc2ccccc2c1=O	0.562µM*	40.0	?	0.316µM*	?
CC1CCN(S(=O)(=O)c2ccc(NC(=O)Cn3nnc(-c4ccccc4F)n3)cc2)CC1	20µM*	-27.4	i	?	?
O=C1[C@H]2[C@@H](c3ccc(C(F)(F)F)cc3)N[C@]3(CCCN(Cc4ccc(C(F)(F)F)cc4)C3=O)[C@H]2C(=O)N1Cc1ccccc1	-16.8%	?	?	?	i
CC1CC(N(C(=O)c2ccccc2Cl)c2ccccc2)c2ccccc2N1 (stereo unspecified)	23.1µM*	22.0	?	23.1µM*	?
CC1CCN(c2nc3ccccn3c(=O)c2C=O)CC1	3.8%	33.5	i	-6.2%	i
CC(C)CC(=O)/C(=C/c1ccc(N(C)C)cc1)n1cncn1	?	3.3	i	10.7%	i
CCN(CC)C(=O)C1=C(C)N(CCCN2CCCC2=O)C(=O)C(CC(=O)NCCCCc2ccccc2)C1 (stereo unspecified)	-4.8%	-21.2	i	5.0%	i
CC(C)(CN1CCNCC1)NS(=O)(=O)c1ccc(Cl)cc1	-3.5%[9.24 µM]	0.0	20.6µM*	?	i
O=C(Nc1nn(Cc2ccc(Cl)cc2)cc1Br)c1ccc(COc2ccccc2Cl)o1	-13.1%	?	?	-19.8%	16.4µM*
CN(C)CCNC(=O)/C(=C/c1ccc(-c2ccc(Cl)cc2)o1)NC(=O)c1ccccc1	-13.5%	-93.1*	?	-23.0%	i
O=S(=O)(c1ccc(N2CC=C(c3ccccc3)CC2)nc1)N1CCCC1	?	-92.6*	?	?	8.2µM*
Cc1cccc(N2CCN(C(=O)Cn3cccc3C(=O)c3ccccc3)CC2)c1C	3.5%	-25.7	?	2.0%	16.4µM*
Cc1c(/C=N\NC(=O)C2(C)CC2(Cl)Cl)cnn1C (stereo unspecified)	-0.7%	18.3	i	0.5%	i
Cc1ccccc1C(O)c1ccncc1 (stereo unspecified)	23.8%	8.2	i	4.5%	i
Cc1[nH]c2ccccc2c1C(=O)CSc1nccc(=O)[nH]1	-0.4%	19.0	i	6.4%	?
O=C(Nc1ccc(N2CCN(C(=O)c3ccccc3)CC2)cc1)c1ccc(Br)o1	2.2%	-53.7*	i	6.1%	?
SMILES	HT1080NT lethal	IL1B secr inh	KB-3-1 cytotox	HT1080 IDH1KD tx	KB-V1 MDR tox
COc1ccc(C(=S)N2CCN(c3ccccc3C)CC2)cc1	-1.3%	?	i	-5.6%	i
CCN1CCN(c2nc3c(c(=O)[nH]c(=O)n3C)n2CCSc2nc3ccccc3s2)CC1	-22.9%	-22.8	i	1.2%	i
CCOc1ccc2nc(NC(=O)C3CCCO3)sc2c1 (stereo unspecified)	1.1%	?	i	0.9%	i
CS(=O)(=O)c1ccccc1-c1nnc(NC(=O)Cc2ccccc2)o1	-16.6%	-50.2*	i	1.2%	i
CCOC(=O)Cc1ccc(NC(=O)N(Cc2ccc(CC)cc2)Cc2cn[nH]c2-c2ccc(OC)cc2)cc1	·	·	i	·	?
O=S(=O)(c1cnc(Cl)c(Br)c1)N1CCN(c2ncccn2)CC1	0.8%	-14.9	i	-1.9%	i
Cc1nn(-c2ccccc2)c(Cl)c1CN(C(=O)CCl)c1ccc(Cl)cc1	7.31µM*	-113.0*	?	5.17µM*	20.6µM*
COc1ccc(CCNC(=O)C(=O)NCc2ccc(C)cc2)cc1OC	13.7%	10.6	i	-2.7%	20.6µM*
O=C(CN1CCN(S(=O)(=O)c2ccc(F)c(Cl)c2)CC1)N1CCc2ccccc2C1	-1.1%	-5.0	i	-1.8%	9.2µM*
COc1ccc(CNC(=O)CC(C)n2nc(C)cc2C)cc1 (stereo unspecified)	·	·	i	·	i
CCOc1ccc(OCCC(=O)N(CCOC)c2c(N)n(Cc3ccccc3)c(=O)[nH]c2=O)cc1	4.0%[9.24 µM]	-6.8	i	-1.1%	i
O=C(CN1C(=O)S/C(=C\C=C\c2ccccc2)C1=O)Nc1ccc(O)cc1	8.9%	-53.8*	i	3.1%	i
O=CNc1cc(-c2cccc(F)c2)cn2c(-c3ccc(F)c(Cl)c3)cnc12	-11.2%	0.0	?	?	23.1µM*
Cn1c(=O)c(=O)n(C)c2cc([N+](=O)[O-])c([N+](=O)[O-])cc21	?	-101.4*	i	?	i
Cn1c(=O)c2cc(NC(=O)CCc3ccc4c(c3)OCO4)ccc2n1Cc1ccc(F)cc1	-5.2%	?	?	?	i
Cc1ccc(-c2nc3cc(Cl)ccc3o2)cc1NC(=O)c1cc([N+](=O)[O-])ccc1N1CCOCC1	·	·	i	·	i
Clc1ccccc1-c1nn2c(-c3ccncc3)nnc2s1	-0.9%	-66.8*	i	-28.3%	?
Cn1nc(C(F)(F)F)cc1C(=O)NC1CCCCCC1	23.2%	-1.5	i	12.9%	i
COc1cccc(CN(C)C(=O)Cc2c[nH]c3ccccc23)c1OC	-29.6%	25.3	i	-7.3%	?
c1cn2c(NC3CCCCC3)c(-c3ccc(SC4CCCCC4)cc3)nc2cn1	?	-63.3*	i	?	i
O=C1NCCCC1C(=O)N/N=C/c1cccc(Cl)c1 (stereo unspecified)	24.8%	3.0	i	11.7%	i
CCC(C)(C)NC(=O)C(c1ccc(C)cc1)N(Cc1cccs1)C(=O)c1ccc2c(c1)OCCO2 (stereo unspecified)	?	-16.2	i	?	18.4µM*
